These results are taken from PubChem BioAssay (NCATS).

Active and inactive are the calls of the source. How the calls were made is not given here. A value given as a limit tells only on which side of the number the result lay.
Potency means the concentration at half of the fitted maximal effect.

The experiment deals with HIV-1 nucleocapsid protein NCp7 (binding to TG oligonucleotide). Briefly: HIV Nucleocapsid (AID 346).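 Further: potency is for inhibitors that block NC binding and lower polarization.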 Particulars: HIV-1 NC / fluorescein-TGTGTGTG probe, fluorescence polarization. Put shortly: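 Fluorescence polarization binding of 100 nM HIV-1 NC to 10 nM fluorescein-labelled TG4xF oligonucleotide. Buffer was Hepes pH 7.5 with 250mM NaCl, 1uM ZnCl2, TCEP and 2-mercaptoethanol. Compounds were incubated 1 hr at room temperature before the read.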
On the technique in general: Polarisation of emitted light reports the rotation of a fluorescent probe.
On to `COc1ccc(-n2c(=O)c(-c3ccc(F)cc3)nc3cncnc32)cc1`, for which the Potency was > 20 µM (inactive). For `COc1cccc(Cn2c(=O)c(-c3ccc(F)c(F)c3)nc3cncnc32)c1` the value was > 20 µM (inactive); for `CN(C)c1ncc2nc(-c3cc(F)cc(F)c3)c(=O)n(Cc3ccc(F)cc3)c2n1`, > 20 µM (inactive); for `Fc1ccc(Nc2nc(-c3ccoc3)nc3ccccc23)cc1`, > 20 µM (inactive). Consider `COc1ccc(-c2nc3cnc(OCc4ccccc4)nc3n(CCC#N)c2=O)cc1`, for which the Potency is > 20 µM (inactive). For `CCNc1ncc2nc(-c3cccs3)c(=O)n(C[C@H]3CCCO3)c2n1` the value was > 20 µM (inactive). Turning to `COC(=O)N1CCC[C@@]2(CCN(c3ncccn3)C2)C1`, the Potency is > 20 µM (inactive). For `Cn1c(=O)cnc2cnc(Nc3ccccc3)nc21`, the Potency is > 4 µM (inactive). With `FC(F)(F)c1cc(CN2CCCC3(CCNCC3)C2)cc(C(F)(F)F)c1`, the Potency was > 20 µM (inactive). For `COc1ccc(CNc2ncnc3ccc(-c4ccccc4CN(C)C)cc23)c(OC)c1` the value was > 20 µM (inactive); for `O=c1c(-c2cccs2)nc2cncnc2n1Cc1ccc(F)cc1`, > 20 µM (inactive); for `CC(C)NC(=O)N1CC[C@@]2(CCCN(C(=O)c3cccc(F)c3)C2)C1`, > 20 µM (inactive). With `CC(C)NC(=O)N1CCC2(CC1)CCN(C(=O)c1csnn1)CC2`, the Potency was > 20 µM (inactive). For `Cn1c(=O)c(-c2cccs2)nc2cnc(Oc3ccccc3)nc21`, the Potency is > 20 µM (inactive).

In the case of `Clc1ccccc1-c1cc(NCc2cccnc2)ncn1`, the Potency is > 20 µM (inactive). As for `COc1ccc(-c2nc3cnc(N4CCNCC4)nc3n(-c3ccccc3)c2=O)cc1`, the Potency was > 20 µM (inactive).

In the case of `COCCNc1ncnc2ccc(-c3ccoc3)cc12`, the Potency was > 20 µM (inactive). `O=C(c1ccncc1)N1CCC[C@@]2(CCN(c3ccccc3)C2)C1`: the Potency is > 20 µM (inactive). In the case of `CNc1ccnc(-c2ccccc2C)n1`, the Potency is > 20 µM (inactive). As for `O=c1c(-c2ccc(F)cc2)nc2cnc(N3CCNCC3)nc2n1Cc1cccs1`, the Potency is > 20 µM (inactive).

For `N#Cc1ccc(CN2CCCC3(CCN(C(=O)c4cc(C(F)(F)F)cc(C(F)(F)F)c4)CC3)C2)cc1`, the Potency is > 20 µM (inactive). Then `Cc1cccc(CNc2ccnc(-c3ccccc3C(F)(F)F)n2)c1`, with > 20 µM (inactive). `CN1CCN(c2ncc3nc(-c4ccc(Cl)cc4)c(=O)n(-c4ccccc4)c3n2)CC1`: the Potency was > 20 µM (inactive). On to `O=C(c1cnccn1)N1CCC2(CCCN(c3ccccc3)C2)CC1`, for which the Potency was > 20 µM (inactive).

For the molecule `COc1ccc(Oc2ncc3nc(C)c(=O)n(CCc4ccccc4)c3n2)cc1`, the Potency is > 20 µM (inactive).
